# Tested on: Sonic hedgehog protein (Shh)
# Assay: small-molecule binders of Shh protein, primary screen, biochemical, small-molecule microarray, 635/667 nm fluorescence (AID 1151);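 note: Shh protein binding to compounds spotted on small-molecule microarray slides; score combines spot fluorescence intensity with signal-to-noise across triplicate slides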
# Conditions: small-molecule microarray binding, 635 nm fluorescence; higher = more signal
row,Compound,composite z-score
1,C=C(COC)/C(=C/C[C@@H](OC(C)=O)c1cccc(OCCO)c1)c1cc(C(=O)OC)ccc1OC,0.654
2,CC(C)(C)OC(=O)CC[C@]1(C(=O)NCCN2CCOCC2)N=C(c2ccc(OCCCO)cc2)O[C@H]1c1ccccc1CN=[N+]=[N-],-0.577
3,CC(=O)NCCCC[C@@H]1NC(=O)[C@@H]2C[C@H](C(=O)NCCCCCCN(C)C)[C@H](c3ccc(O)cc3)N2C1=O,1.43
4,Cc1ccc(S[C@]2(C(=O)O)CC(=O)N(Cc3ccccc3)[C@@H]2c2ccc(CO)cc2)cc1,0.0306
5,O=C1c2ccccc2[C@](Cc2ccccc2I)(C(=O)NCC(F)(F)F)[C@H](c2ccc(CO)cc2)N1Cc1ccccc1C(F)(F)F,0.137
6,O=C1OCCC=C[C@H]2OC34C=CCN(Cc5ccccc5)C(=O)[C@H]3N(CCO)C(=O)[C@@H]4C12 (stereo partly specified),-0.127
7,C=CCNC(=O)[C@H]1[C@@H]2C(=O)O[C@@H](c3ccccc3)[C@@H](c3ccccc3)N2[C@@H](c2ccccc2OCCO)[C@]12C(=O)N(C(=O)OCCOC)c1ccc(C#CCC(C(=O)OC)C(=O)OC)cc12,1.81
8,COc1ccc([Si](C)(C)[C@H]2[C@H](CC(=O)N3Cc4ccccc4C[C@H]3CO)O[C@@]3(C(=O)N(Cc4cccc(N5CCOC5=O)c4)c4ccccc43)[C@@H]2C)cc1,1.37
9,CC(C)N1CC=CC23O[C@@H]4/C=C\CCCOC(=O)C4[C@H]2C(=O)N(CCO)[C@@H]3C1=O (stereo partly specified),0.289
10,CC(C)CN1C(=O)[C@@]2(Cc3ccccc31)c1ccccc1C(=O)N(C1CCCCC1)[C@H]2c1ccc(CO)cc1,-0.264
11,COc1cccc([C@@H]2[C@@H](C)CC[C@H]3C(=O)N4[C@H](c5cccc(OC)c5)[C@@H](C)CC[C@H]4C(=O)N23)c1,0.944
12,CO[C@H]1COC(=O)[C@H](Cc2ccccc2)NC(=O)CC=C[C@@H](C)[C@H](OC)COC(=O)CC=C[C@@H]1C,0.549
13,CO[C@H]1COC(=O)[C@@H](OCc2ccccc2)C=C[C@H](C)[C@@H](OC)COC(=O)[C@H](OCc2ccccc2)C=C[C@@H]1C,0.537
14,O=C1O[C@@H](c2ccccc2)[C@@H](c2ccccc2)N2[C@@H](c3ccc(O)cc3)[C@]3(C(=O)Nc4ccccc43)[C@@H](C(=O)N3CCN(c4ncccn4)CC3)[C@H]12,-0.0193
15,O=C1O[C@@H](c2ccccc2)[C@@H](c2ccccc2)N2[C@@H](c3ccc(O)cc3)[C@]3(C(=O)Nc4ccc(C#CC5(O)CCCCCC5)cc43)[C@@H](C(=O)Nc3nc4ccccc4s3)[C@H]12,0.741
16,C=CC[C@]1(C(N)=O)N=C(c2ccc(OCCCO)cc2)O[C@H]1c1ccccc1CN=[N+]=[N-],-0.373
17,COCCOC(=O)N1C(=O)[C@@]2(c3cc(C#CCCO)ccc31)[C@H](C(=O)N1CCCCCCC1)[C@H]1C(=O)O[C@H](c3ccccc3)[C@H](c3ccccc3)N1[C@@H]2c1ccc(O)cc1,1.06
18,C=CCOC(=O)[C@@H]1[C@H]2C(=O)O[C@H](c3ccccc3)[C@H](c3ccccc3)N2[C@H](c2ccc(OCCOC(=O)[C@H]3C[C@H]4C(=O)N5CCC[C@H]5C(=O)N4[C@H]3c3ccc(O)cc3)cc2)[C@@]12C(=O)Nc1ccccc12,1.68

row,Compound,composite z-score
1,CO[C@H]1COC(=O)CC=C[C@@H](C)COC(=O)[C@@H](C)NC(=O)CC=C[C@@H]1C,2.06
2,C=CCN1C(=O)[C@@]2(O[C@@H](CCn3cc([C@H](O)c4ccccc4)nn3)[C@H]([Si](C)(C)c3ccc(OC)cc3)[C@H]2C)c2cc(N3CCOC3=O)ccc21,0.185
3,CCCC/C=C/[C@H]([C@@H](O)Cc1ccccc1)N(CC#Cc1ccccc1)Cc1ccccc1Br,-1.29
4,CCOC(=O)[C@H]1C/C=C/C[C@H](C(=O)OCC)C(=O)O[C@H]2[C@@H](OC)O[C@H](CO)[C@@H](OC(=O)Nc3ccc(Br)cc3)[C@@H]2OC1=O,0.69
5,COC(=O)c1c(CC[C@@H](CO)NC(=O)N[C@H](Cn2cc(-c3cncn3C)nn2)C(C)C)oc(C(C)=O)c1C(=O)OC,0.75
6,COc1ccc([Si](C)(C)[C@H]2[C@H](CCO)O[C@@]3(C(=O)N(Cc4ccc(N5CCCCC5=O)cc4)c4ccccc43)[C@@H]2C)cc1,1.58
7,O=C1c2ccccc2[C@](Cc2ccccc2I)(C(=O)O)[C@H](c2ccc(CO)cc2)N1C1CCCCC1,0.636
8,CCCNC(=O)[C@@]1(Sc2ccc(C)cc2)CC(=O)N(Cc2ccccc2Cl)[C@@H]1c1ccc(CO)cc1,1.86
9,O=C(NCC(O)CO)[C@]1(Cc2ccccc2)N=C(c2ccc(OCCCO)cc2)O[C@@H]1c1ccccc1 (stereo partly specified),-0.617
10,O=C(CS)NCCCCCNC(=O)[C@H]1C[C@H]2C(=O)N3CCC[C@H]3C(=O)N2[C@H]1c1ccc(O)cc1,1.63
11,COc1cccc([C@H]2N[C@H](C(=O)O)CC[C@@H]2C)c1,-0.0276
12,CC(C)[Si]1(C(C)C)O[C@@H](c2ccccc2)c2cc(C3CC3)nc(-c3ccc(Oc4ccccc4)cc3)c21,-0.239
13,CC(=O)Nc1ccc([C@H]2[C@H](C)CC[C@H]3C(=O)N4[C@@H](CC[C@@H](C)[C@@H]4c4ccc(NC(C)=O)cc4)C(=O)N32)cc1,1.34
14,COc1cc2c(cc1OC)CN(C(=O)[C@@H]1[C@H]3C(=O)O[C@H](c4ccccc4)[C@H](c4ccccc4)N3[C@H](c3ccccc3OCCO)[C@@]13C(=O)Nc1ccccc13)CC2,0.554
15,[N-]=[N+]=NCc1ccccc1C[C@@]1(C(=O)N2CCOCC2)N=C(c2ccc(OCCCO)cc2)O[C@@H]1c1ccccc1N=[N+]=[N-],0.144
16,C=CC[C@]1(C(=O)OC)N=C(c2ccc(OCCCO)cc2)O[C@H]1c1ccccc1CN=[N+]=[N-],0.0034
17,CO[C@]12C=C(Br)[C@@H](C[C@@H]1c1ccccc1)[C@@]1(CO1)C2=O,0.522
18,C[C@]1(C(=O)NCc2ccccc2)c2ccccc2C(=O)N(Cc2cc(C(F)(F)F)cc(C(F)(F)F)c2)[C@H]1c1ccc(CO)cc1,1.51
